Calls of active or inactive are those of the source. Unless noted, no rule for the calls is given here.
Experiments:
[1] = compounds binding Alexa647 anti-His antibody – biochemical, small-molecule microarray, 635 nm fluorescence, artefact control for SMM control protein annotation, primary screen (AID 1128); conditions: higher = more signal;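 also: score merges feature fluorescence with signal-to-noise for each printed compound spot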
[2] = test system: Human papillomavirus type 1a E7 protein (residues 1-88); assay: HPV1a E7 small-molecule binders, primary screen, biochemical, small-molecule microarray, residues 1-88, 635 nm (AID 1129); conditions: small-molecule microarray binding, fluorescence 635 nm; higher = more signal
[3] = biological target: Focal adhesion kinase 1 (Homo sapiens) (UniProt Q05397); assay: PTK2 protein binding on printed compound slides – biochemical, small-molecule microarray, 635/667 nm fluorescence, BSA, DTT, primary screen (AID 1130); conditions: 635 nm fluorescence, higher = more signal;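 also: composite of spot emission at 667 nm and signal to noise over triplicate slides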
Chain of Focal adhesion kinase 1 (Homo sapiens) (Q05397 whole entry, looked up): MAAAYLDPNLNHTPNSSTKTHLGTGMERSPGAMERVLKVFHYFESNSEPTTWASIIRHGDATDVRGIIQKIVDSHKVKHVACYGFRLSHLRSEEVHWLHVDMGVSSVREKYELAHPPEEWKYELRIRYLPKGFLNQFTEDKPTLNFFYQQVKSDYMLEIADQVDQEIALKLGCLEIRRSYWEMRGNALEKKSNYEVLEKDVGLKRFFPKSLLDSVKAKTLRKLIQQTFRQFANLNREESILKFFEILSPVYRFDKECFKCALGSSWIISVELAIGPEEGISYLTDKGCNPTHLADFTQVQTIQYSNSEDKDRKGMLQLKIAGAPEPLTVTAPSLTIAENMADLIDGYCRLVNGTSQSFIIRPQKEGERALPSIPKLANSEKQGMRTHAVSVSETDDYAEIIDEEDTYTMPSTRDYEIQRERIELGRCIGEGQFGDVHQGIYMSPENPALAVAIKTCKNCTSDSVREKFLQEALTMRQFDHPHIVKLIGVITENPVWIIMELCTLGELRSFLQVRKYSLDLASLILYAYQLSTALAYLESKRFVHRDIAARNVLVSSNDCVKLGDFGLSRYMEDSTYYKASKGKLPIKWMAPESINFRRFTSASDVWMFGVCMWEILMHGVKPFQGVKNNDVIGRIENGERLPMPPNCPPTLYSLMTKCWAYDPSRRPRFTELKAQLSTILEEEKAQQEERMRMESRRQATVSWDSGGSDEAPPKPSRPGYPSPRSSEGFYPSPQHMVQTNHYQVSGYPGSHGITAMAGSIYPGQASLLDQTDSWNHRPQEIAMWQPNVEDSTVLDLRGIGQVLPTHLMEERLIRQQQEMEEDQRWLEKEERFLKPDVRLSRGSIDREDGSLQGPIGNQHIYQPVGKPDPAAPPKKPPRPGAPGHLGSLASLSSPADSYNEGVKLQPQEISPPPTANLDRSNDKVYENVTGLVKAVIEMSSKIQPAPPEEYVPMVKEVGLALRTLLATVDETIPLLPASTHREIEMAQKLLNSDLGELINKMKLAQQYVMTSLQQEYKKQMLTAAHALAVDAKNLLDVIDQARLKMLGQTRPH

[4] = test system: Fibrinogen (Alexa647-labelled); assay: Alexa647-fibrinogen binding to printed small molecules – biochemical, small-molecule microarray, 635/667 nm fluorescence, artefact control for SMM control-protein annotation, profiling panel (AID 1131); conditions: fibrinogen-A647 binding fluorescence, higher = more signal;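 also: z-score merges 667 nm fluorescence with per-spot signal-to-noise over triplicate slides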
[5] = biological target: Follistatin (Homo sapiens) (UniProt P19883); assay: FST protein binding to printed compounds – biochemical, small-molecule microarray, 635/667 nm fluorescence, primary screen (AID 1132); conditions: 635 nm fluorescence, higher = more signal
Chain of Follistatin (Homo sapiens) (P19883 whole entry, looked up): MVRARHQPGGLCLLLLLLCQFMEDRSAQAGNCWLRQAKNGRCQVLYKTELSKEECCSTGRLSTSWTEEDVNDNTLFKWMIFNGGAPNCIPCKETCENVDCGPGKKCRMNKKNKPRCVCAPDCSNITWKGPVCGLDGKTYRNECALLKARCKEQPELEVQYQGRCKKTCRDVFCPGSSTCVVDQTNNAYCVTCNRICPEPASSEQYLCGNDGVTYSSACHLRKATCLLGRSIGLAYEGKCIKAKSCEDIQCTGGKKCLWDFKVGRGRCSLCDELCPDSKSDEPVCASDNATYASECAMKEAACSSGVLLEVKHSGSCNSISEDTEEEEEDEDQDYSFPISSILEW

[6] = biological target: Fibroblast growth factor 2 (Homo sapiens) (UniProt P09038); assay: basic fibroblast growth factor binding to printed compounds – biochemical, small-molecule microarray, 635/667 nm fluorescence, primary screen (AID 1133); conditions: FGF2, fluorescence 635/667, higher = more signal
Chain of Fibroblast growth factor 2 (Homo sapiens) (P09038 whole entry, looked up): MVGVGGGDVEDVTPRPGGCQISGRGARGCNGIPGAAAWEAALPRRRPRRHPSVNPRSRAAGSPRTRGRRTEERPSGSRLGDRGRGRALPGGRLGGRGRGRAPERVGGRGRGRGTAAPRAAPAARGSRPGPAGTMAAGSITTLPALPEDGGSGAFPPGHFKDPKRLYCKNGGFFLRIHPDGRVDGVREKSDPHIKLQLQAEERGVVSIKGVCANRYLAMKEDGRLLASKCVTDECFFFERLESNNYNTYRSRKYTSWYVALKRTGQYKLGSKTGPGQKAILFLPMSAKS

[7] = JC-1 mitochondrial potential readout, lung cancer cells – cell-based, A549, JC-1 fluorescence, basal, 24 h, 100 nL, profiling panel (AID 1138); conditions: higher = more signal;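 also: A549 lung adenocarcinoma cells under basal conditions with no added stimulus; test concentration not given here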
[8] = test system: Lefty1; assay: Lefty1 protein binding to printed compounds – biochemical, small-molecule microarray, 635/667 nm fluorescence, primary screen (AID 1139); conditions: fluorescence 635/667, higher = more signal
[9] = test system: wheat germ agglutinin (Triticum aestivum), Alexa647-labelled; assay: Alexa647-WGA lectin binding to printed small molecules – biochemical, small-molecule microarray, 635/667 nm fluorescence, artefact control for SMM control-protein annotation, profiling panel (AID 1140); conditions: WGA-A647 binding, 635 nm fluorescence, higher = more signal;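 also: score merges 667 nm feature emission with signal to noise over triplicate slides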
[10] = biological target: Luciferin 4-monooxygenase (Photinus pyralis) (UniProt P08659); assay: inhibition of purified Photinus pyralis luciferase – biochemical, luminescence, purified enzyme, 2006 set, primary screen (AID 1141); conditions: purified firefly luciferase, SteadyGlo luminescence, 30 min; higher = more signal, called active from +8 up or from −8 down;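 also: cell-free assay with purified firefly luciferase at 100 ng per well in PBS; test concentration not given here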
Chain of Luciferin 4-monooxygenase (Photinus pyralis) (P08659 whole entry, looked up): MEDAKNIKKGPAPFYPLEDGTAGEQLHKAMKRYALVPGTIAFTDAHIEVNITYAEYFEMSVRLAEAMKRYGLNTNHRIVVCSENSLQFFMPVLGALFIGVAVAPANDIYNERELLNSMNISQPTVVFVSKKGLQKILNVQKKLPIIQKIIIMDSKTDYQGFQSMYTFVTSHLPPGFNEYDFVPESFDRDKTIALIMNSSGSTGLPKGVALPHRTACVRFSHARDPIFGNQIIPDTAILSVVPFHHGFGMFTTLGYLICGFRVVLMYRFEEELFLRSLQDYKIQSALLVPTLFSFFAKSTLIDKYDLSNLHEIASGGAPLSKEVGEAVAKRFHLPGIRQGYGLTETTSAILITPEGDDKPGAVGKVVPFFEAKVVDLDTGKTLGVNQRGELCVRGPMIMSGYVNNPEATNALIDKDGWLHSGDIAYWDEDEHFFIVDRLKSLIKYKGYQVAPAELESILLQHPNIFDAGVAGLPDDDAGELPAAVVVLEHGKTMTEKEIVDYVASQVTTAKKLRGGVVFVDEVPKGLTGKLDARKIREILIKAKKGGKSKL

[11] = test system: Wnt5a (protein binding on small-molecule microarray); assay: small molecules binding Wnt5a protein – biophysical, small-molecule microarray, 635/667 nm fluorescence, primary screen (AID 1142); conditions: 635 nm fluorescence, higher = more signal;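 also: fluorescence read at 667 nm with signal to noise per printed feature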
[12] = ATP-based viability of Huh7 replicon cells – cell-based, CellTiter-Glo luminescence, basal, 48 h, cytotoxicity control for HCV replication inhibitor project, primary screen (AID 1143); conditions: higher = more signal, called active from +8 up or from −8 down;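 also: Huh7 hepatoma cells carrying a hepatitis C replication reporter with no stimulus; test concentration not given here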
[13] = Pseudomonas biofilm growth suppression – PAO1 strain, BacTiter-Glo luminescence, LB-PBS, primary screen (AID 1144); conditions: P. aeruginosa PAO1 biofilm, 12 h, higher = more signal
[14] = basal CRE-LacZ reporter activity in PC12 – cell-based, unstimulated, primary screen (AID 1145); conditions: no forskolin, luminescence, 4.5 h, higher = more signal, called active from +8 up or from −8 down
[15] = forskolin-driven CRE-LacZ activity in PC12 – cell-based, CRE-LacZ reporter, forskolin-stimulated, primary screen (AID 1146); conditions: luminescence, 4.5 h, higher = more signal, called active from +8 up or from −8 down;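 also: PC12 cells with 6xCRE LacZ reporter stimulated by forskolin 10 µM; beta-galactosidase reporter signal reflecting CREB driven transcription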
[16] = biological target: Streptavidin (Streptomyces avidinii) (UniProt P22629); assay: compounds binding control protein streptavidin – biophysical, small-molecule microarray, 635/667 nm fluorescence, artefact control for SMM compound annotation, primary screen (AID 1147); conditions: higher = more signal;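 also: signal reflects streptavidin binding to arrayed compounds as a control protein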
Chain of Streptavidin (Streptomyces avidinii) (P22629 whole entry, looked up): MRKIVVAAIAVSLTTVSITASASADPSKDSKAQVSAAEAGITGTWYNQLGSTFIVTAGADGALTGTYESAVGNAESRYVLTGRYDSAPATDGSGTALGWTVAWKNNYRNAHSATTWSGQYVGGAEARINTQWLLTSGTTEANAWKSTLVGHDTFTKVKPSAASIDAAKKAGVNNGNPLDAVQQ

[17] = probe aInhba binding on compound microarray – biochemical, small-molecule microarray, 635/667 nm fluorescence, primary screen (AID 1148); conditions: higher = more signal;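 also: score merges 667nm spot fluorescence with signal-to-noise for antibody binding to printed compounds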
[18] = biological target: Torsin-1A (Homo sapiens) (UniProt O14656); assay: TOR1A wild-type binding on microarray – cell lysate, small-molecule microarray, lysate, 635/667 nm, primary screen (AID 1149); conditions: COS7 hTOR1A-WT lysate, 635 nm fluorescence, higher = more signal
Chain of Torsin-1A (Homo sapiens) (O14656 whole entry, looked up): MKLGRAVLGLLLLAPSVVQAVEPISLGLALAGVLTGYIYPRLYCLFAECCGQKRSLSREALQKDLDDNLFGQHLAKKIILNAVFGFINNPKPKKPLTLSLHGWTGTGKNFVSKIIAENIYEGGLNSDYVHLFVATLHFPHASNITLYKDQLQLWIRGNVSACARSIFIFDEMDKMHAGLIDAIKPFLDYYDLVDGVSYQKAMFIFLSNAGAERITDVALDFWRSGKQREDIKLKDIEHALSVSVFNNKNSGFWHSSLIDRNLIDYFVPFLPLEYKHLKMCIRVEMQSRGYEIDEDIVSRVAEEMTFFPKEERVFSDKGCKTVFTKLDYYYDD

[19] = biological target: Torsin-1A (Homo sapiens) (UniProt O14656); assay: torsin A mutant lysate binding on microarrays – cell lysate, small-molecule microarray, COS7 lysate, 635/667 nm fluorescence, primary screen (AID 1150); conditions: COS7 hTOR1A mutant lysate, 635 nm fluorescence, higher = more signal;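 also: score pools 667 nm emission and signal to noise measuring lysate protein binding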
[20] = test system: Sonic hedgehog protein (Shh); assay: Sonic hedgehog microarray binding compounds – biochemical, small-molecule microarray, 635/667 nm fluorescence, primary screen (AID 1151); conditions: 635 nm fluorescence, higher = more signal;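 also: Shh protein binding to compounds spotted on small-molecule microarray slides; score combines spot fluorescence intensity with signal-to-noise across triplicate slides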

Compound	composite z-score [1]	composite z-score [2]	composite z-score [3]	composite z-score [4]	composite z-score [5]	composite z-score [6]	z-score [7]	composite z-score [8]	composite z-score [9]	z-score [10]	composite z-score [11]	z-score [12]	z-score [13]	z-score [14]	z-score [15]	composite z-score [16]	composite z-score [17]	composite z-score [18]	composite z-score [19]	composite z-score [20]
O=C1NC(=O)C2C1C=CC(C(O)c1ccc(-c3ccccc3)s1)N2Nc1ccccn1 (stereo not given)	0.322	0.642	0.0118	0.347	0.689	0.0993	0.291	0.0042	0.807	-0.86 (inactive)	0.368	0.429 (inactive)	-0.505 (inactive)	-0.329 (inactive)	0.0978 (inactive)	0.45	-0.0662	0.351	0.898	-0.0564
C=C[C@@H](O)[C@H]1CC(c2ccccc2)=NO1	0.103	-0.565	-0.0062	-0.0611	-0.16	-0.121	1.12	-0.0793	-0.288	-1.53 (inactive)	-0.184	0.0011 (inactive)	0.15 (inactive)	1.03 (inactive)	0.167 (inactive)	0.174	-0.183	0.154	0.334	-0.18
O=C1O[C@H](c2ccccc2)[C@H](c2ccccc2)N2[C@H]1[C@@H](C(=O)NC[C@H](O)c1ccccc1)[C@]1(C(=O)Nc3ccccc31)[C@H]2c1ccccc1OCCO	2.24	1.22	0.271	0.916	0.455	0.538	-0.789	0.799	0.356	-11 (active)	-0.0435	-6.33 (inactive)	-0.908 (inactive)	-0.581 (inactive)	-0.563 (inactive)	-0.164	0.0841	0.735	1.18	1.29
C=CCNC(=O)[C@@H]1[C@H]2C(=O)O[C@H](c3ccccc3)[C@H](c3ccccc3)N2[C@H](c2ccc(O)cc2)[C@@]12C(=O)Nc1ccc(C#CCCO)cc12	0.111	-0.756	1.33	-1.22	-0.773	-0.53	-0.0797	-0.836	1.24	1.05 (inactive)	0.177	-2.21 (inactive)	-0.661 (inactive)	0.0384 (inactive)	-0.612 (inactive)	-0.955	-0.153	-1.05	-0.106	-0.736
CCCCC=C[C@@H](NC(=O)CCc1ccccc1)c1ccccc1	0.838	1.2	0.507	0.939	0.361	0.362	-2.3	-0.0782	1.07	1.08 (inactive)	0.317	-1.98 (inactive)	0.175 (inactive)	-0.951 (inactive)	-0.0104 (inactive)	1.64	0.128	0.677	0.701	0.0847
NC(=O)NCC#Cc1ccc2c(c1)[C@]1(C(=O)N2)[C@H](c2ccc(OCCO)cc2)N2[C@H](c3ccccc3)[C@H](c3ccccc3)OC(=O)[C@H]2[C@@H]1C(=O)N1CCCCCCC1	0.418	1.18	1.08	0.41	1.39	1.15	-1	1.64	1.44	-0.254 (inactive)	1.4	0.132 (inactive)	0.848 (inactive)	-0.0515 (inactive)	0.449 (inactive)	3.11	1.93	0.533	1.02	1.35
CC(C)N1C(=O)c2ccccc2[C@](C)(C(=O)O)[C@@H]1c1ccc(CO)cc1	0.181	-1.44	-0.0258	-1.34	-0.509	-0.977	-0.359	-0.82	-0.36	0.883 (inactive)	-0.654	-0.328 (inactive)	0.00934 (inactive)	-0.206 (inactive)	0.552 (inactive)	-0.603	-0.148	-1.03	-0.792	-1.02
NC(=O)NCC#Cc1ccc2c(c1)[C@]1(C(=O)N2)[C@H](c2ccc(O)cc2)N2[C@H](c3ccccc3)[C@H](c3ccccc3)OC(=O)[C@H]2[C@@H]1C(N)=O	0.184	-1.21	-0.549	-0.934	-0.0645	-0.219	-0.65	-0.295	-0.784	-0.22 (inactive)	-0.0353	-0.281 (inactive)	-0.125 (inactive)	-0.0515 (inactive)	0.143 (inactive)	-0.928	-0.105	-1.49	-1.74	0.0139
CC(C)[Si](C#C[Si](C(C)C)(C(C)C)C(C)C)(O[C@H](C)c1cn(Cc2cccc(Cl)c2)nn1)C(C)C	0.604	1.11	0.586	0.715	0.396	0.67	2.01	0.714	1.17	-1.11 (inactive)	-0.0078	-0.219 (inactive)	-1.25 (inactive)	-0.71 (inactive)	-0.399 (inactive)	0.534	-0.101	0.781	0.262	0.632
O=C(N1CCOCC1)[C@@]1(CCS(=O)(=O)c2ccccc2)COC(c2ccc(OCCCO)cc2)=N1	0.436	1.18	0.307	-0.71	-0.176	0.974	-0.336	-1.32	-0.204	0.735 (inactive)	-0.102	-0.963 (inactive)	0.585 (inactive)	0.148 (inactive)	1.58 (inactive)	-0.411	-0.374	0.385	0.65	-0.784

From PubChem BioAssay
